Test results reported in the supplement of paper PMC3545927.
The other results are listed elsewhere or left out. No count for the full screen is at hand.

Biological target: furin, P09958
Assay: furin cleavage Z-score vs untreated control; higher = more cleavage, active = 3.5 or more, inactive = 1 or less, 8 variable residues between constant flanks
Procedure, shortened: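 Peptides 8 residues long, fused to a cDNA oligonucleotide, were fixed to magnetic beads by the N-terminus and exposed to purified furin. The 0.01 ml reactions contained 50 mM HEPES pH 7.5 with CaCl2 and NaCl at 1:10 enzyme:substrate and ran 7.5, 15 or 30 min. For the cleavage Z-score, log counts of sequenced released DNA were compared with furin-free reactions, lowess-adjusted and scaled by median absolute deviation.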

Chain of furin, P09958 (P09958 whole entry): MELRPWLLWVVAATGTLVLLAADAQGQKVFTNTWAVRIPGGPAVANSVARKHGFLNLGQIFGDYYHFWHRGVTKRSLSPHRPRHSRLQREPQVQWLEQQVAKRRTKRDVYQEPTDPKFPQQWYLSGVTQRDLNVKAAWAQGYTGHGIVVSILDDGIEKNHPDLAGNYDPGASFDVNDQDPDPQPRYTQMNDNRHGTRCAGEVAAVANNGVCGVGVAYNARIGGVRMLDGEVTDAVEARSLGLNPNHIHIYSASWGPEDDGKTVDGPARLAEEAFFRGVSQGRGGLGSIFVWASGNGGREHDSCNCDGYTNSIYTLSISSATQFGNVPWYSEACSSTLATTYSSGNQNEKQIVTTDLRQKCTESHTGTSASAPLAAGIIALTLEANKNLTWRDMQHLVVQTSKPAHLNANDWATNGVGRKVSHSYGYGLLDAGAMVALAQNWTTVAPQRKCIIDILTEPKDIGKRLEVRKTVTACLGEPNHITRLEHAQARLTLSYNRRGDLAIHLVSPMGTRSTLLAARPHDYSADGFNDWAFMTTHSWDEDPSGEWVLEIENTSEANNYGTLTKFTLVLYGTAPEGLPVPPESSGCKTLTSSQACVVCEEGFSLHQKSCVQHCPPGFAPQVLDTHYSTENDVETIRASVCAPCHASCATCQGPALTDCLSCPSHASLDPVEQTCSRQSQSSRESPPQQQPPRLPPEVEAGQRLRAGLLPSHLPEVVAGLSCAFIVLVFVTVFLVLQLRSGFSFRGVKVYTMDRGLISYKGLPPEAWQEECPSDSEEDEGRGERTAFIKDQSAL

Row | Sequence | furin cleavage Z-score (7.5 min) | furin cleavage Z-score (15 min) | furin cleavage Z-score (30 min)
1 | CARCARSSFTAGNASASA [FS-2895] | -1.39 (inactive) | -0.507 (inactive) | -0.615 (inactive)
2 | CAVPAKSVCGAGNASASA [HC409] | -1.6 (inactive) | 0.783 (inactive) | -0.986 (inactive)
3 | CALHCPTDCFAGNASASA [HC450] | 0.987 (inactive) | -0.346 (inactive) | 0.0192 (inactive)
4 | CAHSYSPGEIAGNASASA [HC1608] | -0.391 (inactive) | -1.22 (inactive) | -0.845 (inactive)
5 | CAYHHKFNSSAGNASASA [HC382] | -0.863 (inactive) | -0.739 (inactive) | -0.583 (inactive)
6 | CAARNRQKRFAGNASASA [FS-1308] | 9.16 (active) | 10.4 (active) | 8.81 (active)
7 | CATVGRVKRFAGNASASA [FS-306] | 9.9 (active) | 9.6 (active) | 9.08 (active)
8 | CAGPGREDRFAGNASASA [FS-1590] | 0.0501 (inactive) | -0.782 (inactive) | 0.43 (inactive)
9 | CAARPRWIWFAGNASASA [HC1654] | 0.126 (inactive) | 1.51 | 1.36
10 | CAVCARAQAPAGNASASA [HC957] | -0.611 (inactive) | -0.626 (inactive) | 0.901 (inactive)
11 | CAPIDTTIMAAGNASASA [HC1437] | -1.63 (inactive) | 0.33 (inactive) | -1.75 (inactive)
12 | CAMVECSQHLAGNASASA [HC1690] | 1.97 | 0.64 (inactive) | 0.696 (inactive)
13 | CAHDVVCCSMAGNASASA [HC2115] | -0.409 (inactive) | -0.66 (inactive) | 0.0366 (inactive)
14 | CAVKCCSMSYAGNASASA [HC2014] | -0.221 (inactive) | 0.288 (inactive) | -1.16 (inactive)
15 | CATARHTPVNAGNASASA [HC1570] | -0.556 (inactive) | -0.38 (inactive) | -0.627 (inactive)
16 | CALSFRLKRNAGNASASA [FS-1372] | 12.3 (active) | 11.1 (active) | 9.61 (active)
17 | CAQLRRHIDLAGNASASA [HC289] | -1.12 (inactive) | 0.114 (inactive) | 0.176 (inactive)
18 | CAQLRRYPRNAGNASASA [FS-1249] | 10 (active) | 10.4 (active) | 8.2 (active)
19 | CANSTALNCNAGNASASA [HC372] | 1.61 | 1.23 | 0.944 (inactive)
20 | CAQLRRLKRNAGNASASA [FS-284] | 13 (active) | 12.1 (active) | 9.76 (active)
21 | CAASAYQVRNAGNASASA [HC255] | 2.82 | -0.339 (inactive) | 0.446 (inactive)
22 | CAVYYLTRDPAGNASASA [HC1561] | -0.916 (inactive) | -0.905 (inactive) | -0.163 (inactive)
23 | CAEEVSFRVGAGNASASA [HC1232] | 0.0764 (inactive) | 1.08 | -0.114 (inactive)

Row | Sequence | furin cleavage Z-score (7.5 min) | furin cleavage Z-score (15 min) | furin cleavage Z-score (30 min)
24 | CATVVTSTWVAGNASASA [HC2158] | 0.721 (inactive) | 0.128 (inactive) | 0.308 (inactive)
25 | CAINSVWKDLAGNASASA [HC1430] | 0.0949 (inactive) | 0.0646 (inactive) | 0.992 (inactive)
26 | CAEILRKSRRAGNASASA [HC1297] | -0.468 (inactive) | 1.48 | -0.599 (inactive)
27 | CAFCCRKKRRAGNASASA [FS-586] | 3.8 (active) | 4.73 (active) | 5.93 (active)
28 | CAHSERKKRRAGNASASA [FS-249] | 8.63 (active) | 10.6 (active) | 10.2 (active)
29 | CAAGIAYFSMAGNASASA [HC339] | -0.0596 (inactive) | 0.534 (inactive) | -0.966 (inactive)
30 | CAGGSRWRRSAGNASASA [FS-124] | 6.79 (active) | 5.09 (active) | 5.21 (active)
31 | CAQGNRWRRSAGNASASA [FS-139] | 14.1 (active) | 13 (active) | 9.79 (active)
32 | CAITYSTYGKAGNASASA [HC806] | 0.0361 (inactive) | -1.76 (inactive) | 1.03
33 | CAAGQRLRRDAGNASASA [FS-395] | 12 (active) | 10.2 (active) | 8.42 (active)
34 | CACVPRMRRPAGNASASA [FS-753] | 0.288 (inactive) | -2.19 (inactive) | 0.777 (inactive)
35 | CAAVGRAGRDAGNASASA [FS-11] | 0.567 (inactive) | 1.42 | 0.637 (inactive)
36 | CAAVPRLRRDAGNASASA [FS-644] | 11.8 (active) | 12.1 (active) | 8.75 (active)
37 | CAGDVVCCSMAGNASASA [HC2116] | 0.0391 (inactive) | -0.825 (inactive) | -0.011 (inactive)
38 | CAVVCASMSYAGNASASA [HC81] | 0.42 (inactive) | 1.25 | -0.0546 (inactive)
39 | CAVLVRKRRAAGNASASA [FS-1178] | 12 (active) | 12.9 (active) | 8.97 (active)
40 | CAVLVGGVLAAGNASASA [HC991] | -0.269 (inactive) | -2.26 (inactive) | -1.24 (inactive)
41 | CASQRRKRRAAGNASASA [FS-381] | 6.33 (active) | 6.94 (active) | 4.52 (active)
42 | CAVLVVLLLFAGNASASA [HC346] | -1.01 (inactive) | -0.224 (inactive) | -0.108 (inactive)
43 | CAKSYRKRRAAGNASASA [FS-47] | 9.96 (active) | 10.6 (active) | 7.5 (active)
44 | CAGGPRKRRAAGNASASA [FS-26] | 5.06 (active) | 5.01 (active) | 3.88 (active)
45 | CAGAPLGGAAAGNASASA [HC231] | -0.433 (inactive) | -0.224 (inactive) | -0.596 (inactive)
